The results in this text go back to PubChem BioAssay (NCATS).

Results filed as inconclusive are left out. Active and inactive are the calls of the source. The call rests on the fitted dose curve; in most records, active means well fitted inhibition curve with a large enough effect; inconclusive means small, poorly fitted or top-dose-only effect; inactive means flat fitted curve, though single readings scatter.
On the % scale 0 is the no-effect control and ±100 the full control effect; potency means the concentration at half of the fitted maximal effect.

The experiment relates to CRL-7250. Briefly: Cytotoxic Profiling of Annotated Libraries Using Quantitative High-Throughput Screening (AID 1296008). Further: nearly all actives have a fitted effect of over 60% in size. Particulars: Five cell lines viability, CellTiter-Glo ATP luminescence, 48-72 h; max response: active compounds read low. The procedure, abridged:
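Cells exposed to compounds for 48 or 72 hr at 37 degrees Celsius. Viability read as ATP-coupled luminescence with CellTiter-Glo after 10 min at room temperature.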
Take `Cc1oc2ccccc2c1CNC(=O)NCc1cccs1`: the max response was 1.28% (inactive).

As to `Nc1nc2c(ncn2[C@@H]2O[C@@H]3COP(=O)(O)O[C@H]3[C@H]2O)c(=O)[nH]1`, the max response was -1.98% (inactive).

For the molecule `C[C@@]12C[C@]3(O)O[C@H](O1)[C@]1(COC(=O)c4ccccc4)[C@H]3C[C@@]12O[C@@H]1O[C@H](CO)[C@@H](O)[C@H](O)[C@H]1O`, the max response was 0.654% (inactive).

Take `CC(=O)O[C@@H](CO[C@@H]1O[C@H](CO)[C@H](O)[C@H](O)[C@H]1O)[C@]1(C)C=C2CC[C@@H]3C(C)(C)[C@@H](O)CC[C@@]3(C)[C@@H]2CC1`: the max response was -3.06% (inactive).

Regarding `C/C=C/C=C/[C@@H]1O[C@](O)([C@H](CC)C(=O)NC/C=C/C=C(\C)[C@@H](OC)[C@@H](C)C2OC(/C=C/C=C/C=C(\C)C(=O)c3c(O)cc[nH]c3=O)[C@H](O)[C@@H]2O)[C@H](O)[C@H](O)C1(C)C` (stereo partly specified), the max response is 2.59% (inactive).

Turning to `CC[C@H](CO)Nc1nc(NCc2ccc(-c3ccccn3)cc2)c2ncn(C(C)C)c2n1`, the Potency is 0.092 µM (active).

With `O=C(Nc1ccccc1)N1CCN(Cc2ccc3ccccc3n2)CC1`, the result was inactive.

Turning to `O=C(O)c1ccccc1NCCc1ccccc1`, the max response was 4.16% (inactive).

On to `CC1(C)CC[C@]2(C(=O)O)CC[C@]3(C)C(=CCC4[C@@]5(C)CC[C@H](O[C@@H]6O[C@H](CO)[C@@H](O)[C@H](O)[C@H]6O[C@@H]6O[C@H](CO)[C@@H](O)[C@H](O)[C@H]6O)[C@@](C)(CO)C5CC[C@]43C)[C@@H]2C1` (stereo partly specified), for which the max response was -6.6% (inactive).

Take `CC1(C)CC[C@]2(C(=O)O[C@@H]3O[C@H](CO)[C@@H](O)[C@H](O)[C@H]3O)CC[C@]3(C)C(=CCC4[C@@]5(C)C[C@@H](O)[C@H](O)[C@](C)(C=O)C5CC[C@]43C)[C@@H]2[C@@H]1O` (stereo partly specified): the molecule was classed as inactive.

As to `C[C@@H]1O[C@@H](O[C@H]2[C@H](O)[C@@H](O)[C@H](OC3CCC4(C)C5CCC(C)(C(CO)OC6OC(CO)C(O)C(O)C6O)CC5=CCC4C3(C)C)O[C@@H]2CO)[C@H](O)[C@H](O)[C@H]1O` (stereo partly specified), the max response is 2.65% (inactive).

Turning to `CCOc1cc(C(=O)N2CCC(N3CCN(C)CC3)CC2)ccc1Nc1ncc2c(n1)N(C1CCCC1)c1ccccc1C(=O)N2C`, the Potency is 10.3 µM (active).

For `C=C(C(=O)O)C1CC2=C(C)CCCC2(C)C[C@@H]1O` (stereo partly specified), the molecule was called inactive.

Turning to `CC1=CC(=O)C2C(C)(C)CCC[C@]2(C)[C@H]1CO` (stereo partly specified), the max response was -14.4% (inactive).

In the case of `N#C[C@@H]1CCCN1C(=O)CNC12CC3CC(CC(O)(C3)C1)C2`, the max response was 2.02% (inactive).

On to `CC1(C)CC2C(O)c3cocc3CC(C)(O)C2C1` (stereo unspecified), for which the max response is 0.847% (inactive).

With `O=C(NCc1ccc(F)cc1)C(=O)c1c[nH]c2ccccc12`, the call was inactive.

Take `O=C(Nc1ccc(S(=O)(=O)Nc2ccccc2Cl)c(Cl)c1)c1ccccn1`: the max response is 0.561% (inactive).

Take `CC(C)[C@H]1CC[C@@]2(O)COC(=O)[C@H]2[C@@H]1/C=C(\CO)C(=O)O`: the max response was -25.6% (inactive).

For the molecule `COc1cccc(-c2cc(NCc3ccc4c(c3)OCO4)nc(N)n2)c1`, the Potency is 0.92 µM (active).

In the case of `CC(C)=CCC/C(C)=C/CO[C@@H]1O[C@H](CO)[C@@H](OC(=O)/C=C/c2ccc(O)cc2)[C@H](O[C@@H]2O[C@@H](C)[C@H](O)[C@@H](O)[C@H]2O)[C@H]1O`, the max response was 0.478% (inactive).

Regarding `CCOc1ccc(NC(=S)N2CCC(C(O)(c3ccccc3)c3ccccc3)CC2)cc1`, the max response was -3% (inactive).

Regarding `CN(c1ccccc1CNc1nc(Nc2ccc3c(c2)CC(=O)N3)ncc1C(F)(F)F)S(C)(=O)=O`, the Potency is 16.4 µM (active).

As for `C[C@@H]1CCC2C(C)(C)[C@H](O)CC[C@]2(C)[C@@]12Cc1c(O)cc3c(c1O2)CNC3=O` (stereo partly specified), the max response is -75.1% (inactive).

For the molecule `C=C1C(OC(C)=O)CCC2(C)CC3(OC)OC(=O)C(C)=C3CC12` (stereo unspecified), the max response is -3.85% (inactive).

As for `COc1cc2c3c(cc4ccccc4c3c1O)NC2=O`, the max response was 4.86% (inactive).

For the molecule `Cc1nc(C)c(-c2ccc(C3CCC(CC(=O)O)CC3)cc2)nc1C(N)=O` (stereo unspecified), the max response was 0.3% (inactive).

As to `CC1(C)CCCC2(C)C1CC=C1C(=O)OC(O)C12O` (stereo unspecified), the max response is -7.54% (inactive).

On to `CC(C)CCC1(O)C(=O)C(C)(C)C(O[C@@H]2O[C@H](CO)[C@@H](O)[C@H](O)[C@H]2O)C(C)(C)C1O` (stereo partly specified), for which the max response is 0.265% (inactive).

Consider `N[C@H]1Cc2ccccc2N(O)C1=O`, for which the max response was -6.2% (inactive).

Regarding `CC/C=C\CCO[C@@H]1O[C@H](CO[C@@H]2OC[C@H](O)[C@H](O)[C@H]2O)[C@@H](O)[C@H](O)[C@H]1O`, the call was inactive.
